According to paper PMC4336329 (PLoS ONE, 2015):
About 14,000 (4.5%) of roughly 310,000 compounds showed an effect of 50% or more. Effects have a minus sign here. The sample holds strong results, similar compounds and a random draw of the others, so the mix is not that of the screen.

These compounds were tested against human ether-à-go-go-related gene (hERG) potassium channel (human, UniProt Q12809) (assay: primary screen, population patch clamp on CHO cells stably expressing hERG; higher = less effect of the substance).
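Further: peak tail current of the secondary pulse compared with the same well before compound.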

Chain of human ether-à-go-go-related gene (hERG) potassium channel (Q12809 whole entry, looked up): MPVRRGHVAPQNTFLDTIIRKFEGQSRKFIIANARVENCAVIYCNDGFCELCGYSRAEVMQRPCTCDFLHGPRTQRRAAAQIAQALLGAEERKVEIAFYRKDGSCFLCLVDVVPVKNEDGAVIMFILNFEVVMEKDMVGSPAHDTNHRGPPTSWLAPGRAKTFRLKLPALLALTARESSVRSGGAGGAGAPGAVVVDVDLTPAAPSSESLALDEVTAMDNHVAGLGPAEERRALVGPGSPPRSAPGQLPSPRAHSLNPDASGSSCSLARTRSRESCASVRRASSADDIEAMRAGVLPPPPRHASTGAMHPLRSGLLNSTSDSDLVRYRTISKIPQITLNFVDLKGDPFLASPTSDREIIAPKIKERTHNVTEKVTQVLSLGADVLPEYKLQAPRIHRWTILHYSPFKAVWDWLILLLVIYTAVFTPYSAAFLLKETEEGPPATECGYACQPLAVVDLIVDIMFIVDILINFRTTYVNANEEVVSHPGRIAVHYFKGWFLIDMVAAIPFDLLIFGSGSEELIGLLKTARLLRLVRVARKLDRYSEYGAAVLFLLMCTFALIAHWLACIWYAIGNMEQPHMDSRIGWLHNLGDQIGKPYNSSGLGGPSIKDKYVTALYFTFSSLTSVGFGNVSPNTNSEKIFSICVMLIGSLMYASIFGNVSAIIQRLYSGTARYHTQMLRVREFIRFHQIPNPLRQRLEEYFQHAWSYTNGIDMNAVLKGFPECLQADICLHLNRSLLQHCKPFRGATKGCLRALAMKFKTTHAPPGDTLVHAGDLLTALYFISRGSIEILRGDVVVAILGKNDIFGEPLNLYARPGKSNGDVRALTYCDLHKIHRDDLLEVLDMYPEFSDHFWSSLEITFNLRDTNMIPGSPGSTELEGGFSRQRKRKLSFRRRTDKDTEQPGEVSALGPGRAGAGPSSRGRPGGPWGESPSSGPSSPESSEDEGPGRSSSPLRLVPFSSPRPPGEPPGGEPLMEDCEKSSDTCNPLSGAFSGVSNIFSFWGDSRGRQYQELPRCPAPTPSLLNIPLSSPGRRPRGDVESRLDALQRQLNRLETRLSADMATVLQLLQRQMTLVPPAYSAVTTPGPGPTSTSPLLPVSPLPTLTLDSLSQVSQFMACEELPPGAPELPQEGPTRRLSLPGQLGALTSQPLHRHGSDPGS

Structure (SMILES)	hERG current change (%, negative = inhibition) at 10uM
CC(=O)c1ccc(N2CCN(C(=O)c3ccc4c(c3)OCO4)CC2)cc1	-45.4%
Cc1ccc2sc(N(CCCN(C)C)C(=O)c3ccc(S(=O)(=O)N(C)Cc4ccccc4)cc3)nc2c1C.Cl	-20%
CCOC(=O)C1(CCOc2ccccc2)CCN(Cc2ccc(C)s2)CC1	-89.8%
Cn1c(SCC(=O)Nc2ccc(Br)cc2F)nnc1-c1ccco1	-26.7%
CCCCC(=O)NC(=S)Nc1nnn(CCC)n1	9.55%
O=C(CN1CCN(Cc2ccccc2)CC1)Nc1ccc(Cl)cc1	-68.4%
Cc1c(Cl)cccc1-c1ccc(CNCc2ccccn2)o1.Cl	8.15%
COc1ccc(N2C(=O)NC(=O)/C(=C\c3ccc([N+](=O)[O-])s3)C2=O)cc1	13.3%
CCOc1ccc(C(=O)N(C)C2CCS(=O)(=O)C2)cc1 (stereo not drawn)	18.3%
CSCC(C)N1CCC(n2nccc2NC(=O)c2ccccc2C)CC1 (stereo not drawn)	-16.6%
O=C(C1=C[C@H](C2CC2)C[C@H](OCCCCO)O1)N1CCN(Cc2ccc3c(c2)OCO3)CC1	-26.3%
CN(Cc1nc(-c2ccncc2)no1)S(=O)(=O)c1ccccc1	3.91%
CCC(C)NC(=O)c1ccc(CSCc2ccc(Cl)cc2)o1 (stereo not drawn)	-38.9%
CC(=O)N1CCc2c(sc(NC(=O)C3COc4ccccc4O3)c2C(N)=O)C1 (stereo not drawn)	-20%
COc1ccc(NC(=O)c2ccccn2)cc1OC	3.32%
COc1ccc(C(=O)NCC(C)(C)N2CCOCC2)cc1S(=O)(=O)N1CCCC1	-8.82%
CCOC(=O)C1CCN(Cc2cn(C)nc2-c2ccc(Oc3ccccc3)cc2)CC1	-44.9%
CCCOc1ccc(N2C(=O)CC(SCc3nc4ccccc4[nH]3)C2=O)cc1 (stereo not drawn)	-41.2%
CN1CCN(C(=O)c2ccc3c(c2)NC(=O)/C(=C/c2ccccc2)S3)CC1	-16%
O=C(c1cc2cc([N+](=O)[O-])ccc2oc1=O)N1CCN(C2CCCCC2)CC1	-72.5%
CCN(CC(=O)Nc1c(F)cccc1F)C(=O)c1ccc(S(=O)(=O)NCc2ccco2)cc1	8.72%
O=C(Cn1nc2sc3ccccc3n2c(=O)c1=O)c1cccs1	7.63%

Structure (SMILES)	hERG current change (%, negative = inhibition) at 10uM
CCOC(=O)c1oc2ccccc2c1CN1CCOCC1.Cl	-4.56%
COc1ccccc1OCCCCN1CCC(C)CC1	-16%
COC(=O)Cn1nc(-c2ccccc2)c2cc(Cl)ccc21	-0.627%
CCN1CCN(CCC(=O)Nc2ccccc2)CC1	8.58%
Cc1cc(C)cc(C(=O)NCCCc2ccccc2)c1	-4.26%
COc1ccc(C(=O)OCCN2CCN(C3=NS(=O)(=O)c4ccccc43)CC2)cc1OC	-32.9%
O=C(Nc1ccc([N+](=O)[O-])cc1)/C(=C/c1cccc([N+](=O)[O-])c1)NC(=O)C1CCCCC1	-69%
CCOC(=O)c1ccccc1NC(=O)CN(c1ccccc1)S(=O)(=O)N(C)C	-19.9%
O=C(CC1(O)C(=O)N(CN2CCOCC2)c2ccccc21)c1ccccc1 (stereo not drawn)	-70.4%
N#Cc1ccc(C(=O)Nc2ccc([N+](=O)[O-])cc2)c(F)c1	4.42%
CCCC(=O)C1=C(O)C(C(=O)OC)C(C)(C)CC1=N (stereo not drawn)	19.9%
COc1ccc(CCNC(=S)Nc2cccc(C)c2)cc1	-8.64%
CCOC(=O)C1(CC2CCCCO2)CCN(S(=O)(=O)c2ccc(OC)cc2)CC1 (stereo not drawn)	-38.3%
COc1cc(OC)cc(C(=O)OCCCOC(=O)c2cc(OC)cc(OC)c2)c1	24.6%
Cc1ccc(C)c(NC(=O)C2CCC(C)(C(=O)O)C2(C)C)c1 (stereo not drawn)	-18.4%
Cc1ccc(NCC(=O)N=Nc2c(O)[nH]c3ccc([N+](=O)[O-])cc23)cc1	-5.06%
CCn1nnc(-c2ccccc2NC(=O)C(F)(F)F)n1	-9.9%
CC(=O)N1CCN(C(=S)NCCc2ccccc2)CC1	-4.66%
CCC(C(=O)OC(C)C(=O)Nc1ccc(Cl)cn1)c1ccccc1 (stereo not drawn)	0.842%
O=C(CNCCc1ccc(F)cc1)Nc1cc(F)ccc1F.O=C(O)C(=O)O	-19.9%
O=C(NCCCn1ccnc1)/C(=C\c1ccccc1F)NC(=O)c1ccccc1	-75%
CCOC(=O)/C=C1\CN(Cc2cc(OC)c(OC)c(OC)c2)S(=O)(=O)c2ccc(C(F)(F)F)cc21	-11.3%

Structure (SMILES)	hERG current change (%, negative = inhibition) at 10uM
CCC1Nc2ncnc(N3CCCCC3)c2N(Cc2ccccc2)C1=O.O=C(O)C(F)(F)F (stereo not drawn)	-4.8%
CCOc1ccc(Nc2nc3c(c(=O)[nH]2)CCCC3)cc1	-3.98%
CCOc1ccc(C2c3[nH]c4ccccc4c3CCN2CCCn2cccn2)cc1 (stereo not drawn)	-68.7%
CCCN(CCC)CCCOC(=O)c1ccc(Cl)cc1Cl.Cl	-70.1%
CN(C)c1ccc(C2C3C(=O)N(c4ccc(C(=O)O)cc4)C(=O)C3ON2c2ccccc2)cc1 (stereo not drawn)	7.23%
NC(=O)C1CCN(C(=O)CCSCc2ccc(Cl)c(Cl)c2)CC1	-13.3%
CCN=C(NCC)SC1CC(=O)N(c2ccc(OC)cc2)C1=O (stereo not drawn)	0.718%
COc1ccc(-c2cc(=O)oc3cc(OC(C)C(=O)NCc4ccccn4)ccc23)cc1 (stereo not drawn)	-54.8%
COc1ccc(CCNC(=O)C2CC3Cn4c(nc5cc(C)c(C)cc54)C3N2C)cc1 (stereo not drawn)	-31.4%
CCCN1CCC(=O)N([C@H](CSc2ccc(C)cc2)c2ccccc2)CC1	-76%
O=C(CN1CCCCCCC1)Nc1cc(Cl)cc(Cl)c1	1.75%
COc1ccccc1CCCNC(=O)C1CCC(=O)N(CCCN2CCCC2=O)C1 (stereo not drawn)	14%
COc1ccc(N2CCN(C(=O)c3cccc(Br)c3)CC2)c([N+](=O)[O-])c1	-87.1%
CN(C)CCNc1nc2c(c(=O)[nH]c(=O)n2C)n1CCOc1ccccc1	-5.88%
CC1C(=O)N2CCCc3cc(NC(=O)COc4ccc(Cl)cc4)cc1c32 (stereo not drawn)	-40.2%
Nc1c(-c2ccccc2)sc2ccc3ccccc3[n+]12.O=S(=O)([O-])c1ccccc1	-58.3%
COc1ccccc1C(=O)NCC(c1cccs1)N1CCc2ccccc21 (stereo not drawn)	1.26%
COc1nc(NCCN2CCOCC2)nc(Nc2ccccc2)n1	-50.5%
O=C(NCCN1CCOCC1)c1ccc(Cl)c(S(=O)(=O)N2CCCCC2)c1	-58.3%
O=C(Nc1ccc(F)cc1)C1CCN(C(=O)c2ccc([N+](=O)[O-])cc2)CC1	-4.16%
CCOC(=O)C(C)n1nc(-c2ccccc2)c2ccccc2c1=O (stereo not drawn)	15.9%
CCCCn1c(SCC(=O)OCC)nc2c1c(=O)[nH]c(=O)n2C	-41.9%

Structure (SMILES)	hERG current change (%, negative = inhibition) at 10uM
CCCCCCNc1cc2n(c(=O)n1)CCc1cc(OC)c(OC)cc1-2	-46.7%
CCOc1ccc(CCNC(=O)C2CCCN(c3ncnc4c3nc3n4CCCCC3)C2)cc1 (stereo not drawn)	-58.6%
CCN(CC)CCCN(C(=O)c1ccccc1F)c1nc(-c2ccc(OC)cc2)cs1	-71.4%
CCN(CC)C(=O)CC(c1ccc2c(c1)OCO2)c1c(OC)cc(OC)c2c(-c3ccccc3)cc(=O)oc12 (stereo not drawn)	5.08%
CNC(=O)c1c(I)c(C(=O)NCC(=O)Nc2c(I)c(C(=O)O)c(I)c(C(=O)NCCO)c2I)c(I)c(N(C)C(C)=O)c1I	6.45%
Cc1nnc2ccc(-c3cccc(NS(C)(=O)=O)c3)nn12	-17.1%
COc1ccc(OC)c(/C=N/NC(=O)Cc2nc3ccccc3[nH]2)c1	5.63%
CC1CCN(CCc2nc3cc(NS(=O)(=O)c4ccccc4)ccc3n2C)CC1	-65.5%
Cc1ccc(/C=C2\Oc3c(ccc(O)c3CN3CCN(C)CC3)C2=O)cc1	-15%
Cc1cccc(C)c1NC(=O)c1cc2c(=O)c3ccccc3oc2nc1C(F)(F)F	-3.38%
CCc1nnc(NC(=O)c2cccs2)s1	9.54%
CC(NC(=O)C1CCC(=O)N1Cc1ccccc1Cl)c1ccccc1 (stereo not drawn)	12.8%
CN(C)C(CNC(=O)c1ccc(Cl)c(S(=O)(=O)N2CCCCCC2)c1)c1ccccc1 (stereo not drawn)	-67.5%
CCCCOc1ccc(/C=C/C(=O)OCC(=O)N2CC(=O)Nc3ccccc32)cc1OCC	21.2%
CCCCCn1c(=NC(C)=O)c(C#N)cc2c(=O)n3ccccc3nc21	-43%
CC(NC(=O)COC(=O)c1ccc(CO)cc1)C1CC2CCC1C2 (stereo not drawn)	7.65%
Cc1ccc(CCNC(=O)C2CCN(S(=O)(=O)c3ccc4c(c3)NC(=O)C(C)S4)CC2)cc1 (stereo not drawn)	-2.94%
COc1ccc(C(CNC(=O)COc2ccccc2)N2CCCCC2)cc1 (stereo not drawn)	-29.3%
O=C(N/N=C/c1ccncc1)C1CC1(c1ccccc1)c1ccccc1 (stereo not drawn)	-24.9%
CCC1(C)Cc2c(sc3nc(NN)n(C)c(=O)c23)CO1 (stereo not drawn)	13.4%
COc1ccc(C2=Nn3c([n+](C)c4ccccc43)SC2)cc1.[Br-]	-44.2%
